Where “and” joins values, the source holds several entries; their conditions need not be identical. Identical values can stand only once. Results filed as inconclusive are left out. More than one record can exist for a structure, and the calls need not agree. Calls of active or inactive are those of the source. The calls were made as follows: active = hit-call score of the fitted dose curve at least 0.9, where 1 is the maximum; inconclusive = response in the unintended direction; inactive = score below 0.9.

A short description of the assay: CCTE_Mundy_HCI_Cortical_Synap_Neur_Matur_NeuronCount: CCTE's Synaptogenesis and Neurite Maturation Assay in rat cortical cells for Neuron Count, Mundy Lab (AID 2284242).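 As to AC50: hits reduce neuron count versus DMSO baseline.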 Here is the method:
CCTE_Mundy_HCI_Cortical_Synap&Neurite_Matur is a multiplexed, cell-based-readout assay that uses rat primary cortical cells with measurements taken at 288.33 hours after chemical dosing in a microplate: 96-well plate.CCTE_Mundy_HCI_Cortical_Synap_Neur_Matur_NeuronCount is one of eight components of the CCTE_Mundy_HCI_Cortical_Synap&Neurite_Matur assay. It measures cell viability related to number of neurons using High Content Imaging of fluorescently labelled markers.[…] Using a type of morphology reporter, loss -of-signal activity can be used to understand developmental effects.
Cells are plated onto 96 well plates and allowed 2 hr for attachment to the substrate. At days in vitro (DIV) 5, Cytosine Arabinoside (AraC) is added to arrest glial cell growth. Chemicals are dosed and a media change is performed at DIV 7 of differentiation and is continued through DIV 12 when the experiment is terminated. Cells are fixed with […] and Hoechst Dye. Cells are stained using Millipore Mouse anti-MAP2MAB3418 (1:800) and Millipore Rabbit anti-Synaptophysinsc-1750 (1:250) primary antibodies and Alexa Fluor-488 goat anti-mouse and AlexaFluor-546 goat anti-rabbit secondary antibodies to label neuronal cell nuclei, synapses and neurites. A Cellomics ArrayScan VTi HCS Reader is used for automated image acquisition and analysis of neurite outgrowth.
As to `CC(C)N(C(=O)SCC(Cl)=C(Cl)Cl)C(C)C`, the AC50 is 24.6 µM (active).

In the case of `CCCSP(=O)(OCC)SCCC`, the AC50 is 3.79 µM (active) and the molecule was classed as inactive.

Turning to `CCOP(=S)(Oc1cnc(C(C)(C)C)nc1)OC(C)C` (centres undefined), the outcome was inactive and the AC50 was 20.1 µM (active).

On to `CC[C@H](C)[C@H]1O[C@]2(C=C[C@@H]1C)C[C@@H]1C[C@@H](C/C=C(\C)[C@@H](O[C@H]3C[C@H](OC)[C@@H](O[C@H]4C[C@H](OC)[C@@H](NC)[C@H](C)O4)[C@H](C)O3)[C@@H](C)/C=C/C=C3\CO[C@@H]4[C@H](O)C(C)=C[C@@H](C(=O)O1)[C@]34O)O2`, for which the AC50 is 672 nM (active) and 1.14 µM (active).

As to `COP(=O)(OC)OC(Br)C(Cl)(Cl)Br` (centres undefined), the result was inactive and the AC50 is 26.1 µM (active).

Take `COP(=O)(OC)C(O)C(Cl)(Cl)Cl` (centres undefined): the AC50 is 50 µM (active).

Turning to `CON=C(C(=O)OC)c1ccccc1CON=C(C)c1cccc(C(F)(F)F)c1`, the AC50 is 0.293 µM (active).

As for `CCCSP(=O)(OCC)Oc1ccc(Br)cc1Cl` (centres undefined), the call was inactive.

As to `CCOP(=S)(OCC)SCCSCC`, the molecule was called inactive.

`CN1COCN(Cc2cnc(Cl)s2)C1=N[N+](=O)[O-]`: the call was inactive.

With `COP(=O)(NC(C)=O)SC` (centres undefined), the molecule was classed as inactive.

For `CCOP(=S)(OCC)Oc1ccc([N+](=O)[O-])cc1`, the molecule was classed as inactive.

As to `S=C1NCCN1`, the molecule was classed as inactive.

For `CCOP(=S)(OCC)Oc1ccc2c(C)c(Cl)c(=O)oc2c1`, the result was inactive.

For the molecule `CCOP(=S)(OCC)Oc1cc(C)nc(C(C)C)n1`, the call was inactive.

With `CCOP(=O)(NC(C)C)Oc1ccc(SC)c(C)c1` (centres undefined), the molecule was called inactive.

For `CCOP(=S)(OCC)OC(Cl)C(Cl)(Cl)Cl` (centres undefined), the AC50 is 21.8 µM (active) and the outcome was inactive.

For the molecule `O=[N+]([O-])c1cc(C(F)(F)F)c(Cl)c([N+](=O)[O-])c1Nc1ncc(C(F)(F)F)cc1Cl`, the AC50 was 0.717 µM (active).

Regarding `CN(C)[C@@H]1C(=O)C(C(N)=O)=C(O)[C@@]2(O)C(=O)C3=C(O)c4c(O)cccc4[C@@](C)(O)[C@H]3[C@H](O)[C@@H]12`, the AC50 was 86.1 µM (active).

Take `CCCCSP(=O)(SCCCC)SCCCC`: the AC50 was 86 µM (active) and 24.4 µM (active).

For the origin of these results see PubChem BioAssay (EPA / NIEHS).
